The list is not random: actives were taken first. Their share in the collection is about 3.4%.
TRPM1 prom inh: inhibitors of MITF-dependent TRPM1 promoter reporter, primary screen, cell-based, SK-MEL-5, single point, luciferase; SK-MEL-5 TRPM1 promoter luciferase, 24 h; inhibition, % at 12.5 µM; 330,000 compounds, 0.83% hits; AID 488899, 2010;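 active = mean inhibition across replicates of 60% or more, whatever share of single replicates reaches that level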
TROY NFkB inh: inhibitors of TROY-driven NF-kB signaling, primary screen, Q293 LMP1-TROYcd cells, NF-kB luciferase, uHTS. Q293 LMP1-TROYcd NF-kB luciferase reporter, 4 h. inhibition, % at 10 µM. 360,000 compounds, 0.98% hits. AID 1347056, 2019;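 active = compounds whose plate-normalised and pattern-corrected inhibition of the luciferase reporter signal at the single screening dose is 50% or more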
EBV LMP1 NFkB: EBV LMP1-driven NF-kappaB luciferase reporter inhibitors, primary screen, cell-based, luminescence, single point. 350,000 compounds, 0.69% hits. inhibition, % at 12.5 µM. LMP1-induced NF-kappaB luciferase reporter cells; in the data active = inhibition above about 41%;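 note: 0% = neutral control wells and 100% = reference inhibitor control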
TWEAK Fn14 block: inhibitors of TWEAK-Fn14 signaling, primary screen, luciferase reporter cells, uHTS; TWEAK-stimulated Fn14 reporter cells, luciferase luminescence, 8 h; inhibition, % at 10 µM; 360,000 compounds, 2% hits; AID 1159606, 2016; in the data active = inhibition above about 50%
HIF-2a inh: HIF-2a reporter inhibitors, primary screen, luminescence, 786-0 RCC cells; 786-0 RCC cells HIF-2a reporter, luciferase luminescence, overnight; inhibition, % at 18.8 µM; 360,000 compounds, 0.72% hits; AID 624352, 2012;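 active = inhibition of the luminescence signal of 40% or more relative to plate controls, in a single-dose primary screen at 18.75 µM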
Shn3 inh set2: reduction of Shn3 3'UTR firefly luciferase signal, primary screen, Schnurri-3 inhibitor project, cell-based, Clone20 osteoblasts, set 2; AID 588674, 2011; 360,000 compounds, 0.52% hits; inhibition, % at 12.5 µM; Clone20 osteoblast Shn3 3'UTR firefly luciferase, 24 h;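 active = mean inhibition of at least 75% with every replicate also reaching 75%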;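 note: 0% = median of neutral control wells and 100% = pilot-screen positive control compound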
Numbers without * were called inactive; · = no result given.

SMILES	TRPM1 prom inh	TROY NFkB inh	EBV LMP1 NFkB	TWEAK Fn14 block	HIF-2a inh	Shn3 inh set2
Brc1ccc2ncnc(Nc3ccc(N4CCOCC4)cc3)c2c1	11	42	13	59*	5	-5
O=C(NCCN1CCOCC1)c1ccc(Cl)c(S(=O)(=O)N2CCCC2)c1	10	9	1	27	-7	-14
CCOC(=O)C1=C(C)N(C[C@@H]2CC[C@@H](Cc3ccc(-c4ccccc4)cc3)O2)C(=O)NC1C1CC1 (stereo partly specified)	-4	18	0	32	3	67
O=C(CCc1nnc(CCCc2ccccc2)o1)NC(C1CC1)C1CC1	-62	-61	-21	-23	-195	-57
O=C1/C(=C\c2ccc(Cl)c(Cl)c2)CN(C(=O)CCN2CCOCC2)C/C1=C/c1ccc(Cl)c(Cl)c1	118*	78*	2	107*	94*	99*
COc1ccc(CNC(=O)C(c2ccc(C)cc2)N(Cc2cccs2)C(=O)c2ccc3c(c2)OCCO3)cc1 (stereo unspecified)	5	10	24	46	-67	89*
Cc1cc(NC(=O)CCC(=O)N(Cc2ccc(F)cc2)C(C(=O)NC2CCCC2)c2ccco2)no1 (stereo unspecified)	10	18	0	22	3	17
COc1ccc(NC(=O)CN2C(=O)NC(C)(C3CCCCC3)C2=O)c(OC)c1 (stereo unspecified)	-1	-17	5	2	3	13
CSc1nc(N)c2c3c(sc2n1)COC(C(C)C)C3 (stereo unspecified)	8	7	4	6	-19	-20
Cc1c(/C(O)=C2\C(=O)C(=O)N(CCCN(C)C)C2c2ccco2)cnn1-c1ccccc1 (stereo unspecified)	-5	80*	24	80*	3	-10
O=C(O)CCc1c(C(=O)O)[nH]c2ccccc12	-3	·	6	69*	5	1
COc1ccc(C(=O)Nn2c(SCC(=O)NC3CCCC3)nc3ccccc3c2=O)cc1	-26	79*	13	78*	6	-14
Cc1ccc2nc(NNC(=O)c3ccc(S(=O)(=O)N4CCc5ccccc5C4)cc3)sc2c1	78*	-8	59*	14	18	94*
COCCNc1nc(Oc2cncc(Cl)c2)c2sccc2n1	·	27	·	50*	8	12
Cc1ccc2nc(-c3ccc(O)c(O)c3)cn2c1	46	-9	3	69*	-112	90*
CC(C)N1C(=O)S/C(=C\c2ccc(-c3ccc(Cl)c(C(=O)O)c3)o2)C1=O	-55	-61	-22	18	-180	-73
CCOC(=O)c1ccc2nc(NC(C)=O)sc2c1	-38	-52	-15	-9	-213	-64
CCN(CC)c1ccc(C(=O)OCC(=O)Nc2ccccc2-c2ccccc2)cc1	4	39	16	72*	26	80
COc1ccccc1Cn1c(=O)c2ccccc2n2c(Sc3ncnc4sccc34)nnc12	19	47	13	89*	24	58
CC(=O)c1cc2c(cc1NC(=O)Cc1ccsc1)OCO2	1	-14	-12	-10	-11	9
Cc1nc(C)c(C(=O)N/N=C/c2cc(Br)ccc2O)s1	63*	29	21	17	7	·
Cc1cccnc1NC(=O)CNC(=O)c1ccccc1	-2	-5	-1	6	1	-1
CC(=O)c1ccc(NC(=O)COC(=O)c2c3c(nc4ccccc24)/C(=C\c2cccs2)CCC3)cc1	40	16	-4	57*	9	7
C=CCSc1nsc(NC(=O)Nc2ccc(F)cc2)n1	35	31	32	52*	-187	55
O=C(CSc1cn[nH]n1)Nc1cccc(C(F)(F)F)c1	3	-11	3	5	2	2
O=C1CC(c2ccc(O)c(O)c2)Oc2cc(O)cc(O)c21 (stereo unspecified)	-14	-40	-3	3	-43	8
COc1ccc(C(=O)Oc2cc(/C=N/NS(=O)(=O)c3ccccc3)ccc2OC)cc1	6	-2	3	-6	2	-7
Cc1cc(C(=O)N2CCN(c3ccc([N+](=O)[O-])cc3)CC2)n[nH]1	-6	-17	5	-4	8	1
COc1cc(/C=N/NC(=O)c2cccc([N+](=O)[O-])c2)ccc1OCc1ccccc1	-108	-22	-2	-15	11	-32
